Experimental findings from ChEMBL document CHEMBL1961873, “Compounds: GSK PKIS; Assays: Nanosyn kinase panel” (2012) are described below.

Structures are written as SMILES. “And” between values parts separate entries of the source, which are not always exact repeats. Equal values may be shown once.

The term inhibition denotes the change of the read-out against control, counted positive when it falls.

Sequence of Serine/threonine-protein kinase B-raf (Homo sapiens), P15056 [V600E] (P15056 whole entry V600E): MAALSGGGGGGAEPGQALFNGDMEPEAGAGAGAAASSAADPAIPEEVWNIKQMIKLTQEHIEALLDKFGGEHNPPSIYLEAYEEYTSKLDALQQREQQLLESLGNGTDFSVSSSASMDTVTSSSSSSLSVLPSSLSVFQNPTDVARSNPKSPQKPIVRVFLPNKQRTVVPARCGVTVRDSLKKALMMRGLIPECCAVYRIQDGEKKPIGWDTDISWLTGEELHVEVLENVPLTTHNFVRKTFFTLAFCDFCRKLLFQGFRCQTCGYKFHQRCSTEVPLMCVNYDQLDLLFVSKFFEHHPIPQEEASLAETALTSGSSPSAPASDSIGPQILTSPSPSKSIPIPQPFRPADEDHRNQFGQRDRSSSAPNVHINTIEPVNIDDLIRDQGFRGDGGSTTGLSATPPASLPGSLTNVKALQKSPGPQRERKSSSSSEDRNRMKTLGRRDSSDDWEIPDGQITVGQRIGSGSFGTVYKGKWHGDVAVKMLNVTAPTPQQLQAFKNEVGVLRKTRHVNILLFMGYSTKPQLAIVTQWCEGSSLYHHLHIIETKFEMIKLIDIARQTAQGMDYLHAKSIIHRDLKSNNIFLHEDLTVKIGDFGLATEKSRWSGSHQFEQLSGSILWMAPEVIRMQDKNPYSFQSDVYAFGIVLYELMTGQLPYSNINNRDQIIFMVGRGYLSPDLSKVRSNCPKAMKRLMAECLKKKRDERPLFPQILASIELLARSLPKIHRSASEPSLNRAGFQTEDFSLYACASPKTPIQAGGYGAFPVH
Sequence of Serine/threonine-protein kinase B-raf (Homo sapiens) (P15056 whole entry): as the sequence (P15056 whole entry V600E) above, with E600V counted along it

The first assay addresses Serine/threonine-protein kinase B-raf (Homo sapiens) (UniProt P15056). Conditions: at 1 µM.
On to `O=C1Nc2ccccc2/C1=C1\CCc2cc(O)ccc21`, for which the inhibition amounted to 9.83%.
Same read-out and setting: with `CCS(=O)(=O)c1ccc(OC)c(Nc2ncc(-c3cccc(C(C)=O)c3)o2)c1` the figure was 6.17%; with `Cc1ccc(-c2cc3c(NC(=O)C4CC4)ncnc3o2)cc1`, 4.6%; with `COc1ccc(-c2nn3ncccc3c2-c2ccnc(Nc3ccc(F)c(F)c3)n2)cc1`, 5.29%.
Still for that read-out and setting: next, `O=C(Nc1n[nH]c2nnc(-c3cccnc3)cc12)C1CC1`: 2.61%.
On the same count and under the same terms, with `O=C(O[C@H]1CN[C@H](C#Cc2cc3ncnc(Nc4ccc5c(ccn5Cc5cc(F)ccc5F)c4)c3s2)C1)N1CCOCC1` the figure was 6.76%.
As for `COc1cccc(Nc2nccc(-c3cnn4ncccc34)n2)c1`, the inhibition was found to be 31.6%.
As to `Nc1nccc(-c2c(-c3ccc(F)cc3)ncn2C2CCNCC2)n1`, the inhibition is -0.2% and 7.76%.
On the same count and under the same terms, next, `NC(=O)c1ccc2c(-c3ccnc(NCCCO)n3)c(-c3ccc(F)cc3)nn2c1`: 22.2%; `CS(=O)(=O)Nc1ccc(-c2cc(-c3ccccc3)cc(C(N)=O)c2N)cc1`: 3.97%; `CS(=O)(=O)Nc1ccc(-c2ccc3c(NC(=O)C4CC4)n[nH]c3c2)cc1`: 6.73%.
Same read-out and setting: with `Cn1c(-c2nonc2N)nc2cnccc21` the figure was 3.62%; with `CC1=C(C(=O)Nc2ccc3[nH]ncc3c2)C(c2ccc(F)cc2)N=C(c2ccc(C(F)(F)F)nc2)N1` (configuration not stated), 5.6%.
For `c1ccc(-c2n[nH]cc2-c2ccnc(-c3ccc(OCCn4ccnc4)cc3)c2)nc1`, the inhibition came out at 1.85%.
On the same count and under the same terms, with `CS(=O)(=O)CCNCc1ccc(-c2ccc3ncnc(Nc4ccc(OCc5cccc(C(F)(F)F)c5)cc4)c3c2)o1` the figure was 8.69%.
On the same count and under the same terms, next, `FC(F)(F)CNc1nccc(-c2cnn3ncccc23)n1`: 3.85%; `COc1ccc2ncn(-c3cc(O[C@H](C)c4ccccc4C(F)(F)F)c(C(N)=O)s3)c2c1`: -2.23%.
Take `N#Cc1cccc(Nc2ncc(-c3ccccc3)o2)c1`: the inhibition came out at 3.51%.
As for `CCN1CCC(C(=O)Nc2n[nH]c3nnc(-c4cccc(F)c4F)cc23)CC1`, the inhibition worked out at 0.01%.
Same read-out and setting: with `CNC(=O)c1ncccc1Nc1nc(Nc2cc3c(cc2OC)CCCN3C(=O)CN(C)C)nc2[nH]ccc12` the figure was 4.44%; with `CNC(=O)c1cncc(/C=C/c2ccccc2C)c1`, 7.91%.
Take `CS(=O)(=O)CCNCc1ccc(-c2ccc3ncnc(Nc4ccc(OCc5ccccc5)cc4)c3c2)o1`: the inhibition turned out to be 6.13%.
The same measure, in the same setting: with `CS(=O)(=O)CCNCc1ccoc1-c1ccc2ncnc(Nc3ccc(OCc4ccccc4)cc3)c2c1` the figure was 1.49%; with `COc1cc2c(cc1Nc1nc(Nc3cccc(F)c3C(N)=O)c3cc[nH]c3n1)N(C(=O)CN1CCN(C(C)C)CC1)CC2`, 7.9%.
The same measure, in the same setting: with `CN1CCC(n2cnc(-c3ccc(F)cc3)c2-c2ccnc(NCCO)n2)CC1` the figure was 8.68%; with `CCn1c(-c2nonc2N)nc2cncc(C(=O)NCCNC)c21`, 7.26%.
Still for that read-out and setting: with `OCCCNc1nccc(-c2c(-c3ccc(F)cc3)nn3cc(C(F)(F)F)ccc23)n1` the figure was 11.6%; with `NS(=O)(=O)c1ccc(N/N=C2\C(=O)Nc3ccc(C(=O)NCc4ccncc4)cc32)cc1`, 56.7%; with `CC1(C)CC(n2cnc(-c3ccc(F)cc3)c2-c2ccnc(N)n2)CC(C)(C)N1`, 1.13%.
In the case of `COC(=O)Nc1nc2ccc(Oc3ccc(NC(=O)Nc4cc(C(F)(F)F)ccc4F)cc3)cc2s1`, the inhibition amounted to 22.1%.
On the same count and under the same terms, with `COc1c(C(N)=O)cc(-c2ccc(Cl)cc2)cc1-c1ccc(S(N)(=O)=O)cc1` the figure was 8.57%.

The subject of a further assay is Serine/threonine-protein kinase B-raf (Homo sapiens), P15056 [V600E]. Conditions: at 0.1 µM.
Take `O=C1Nc2ccccc2/C1=C1\CCc2cc(O)ccc21`: the inhibition turned out to be 8.49%.
With `CCS(=O)(=O)c1ccc(OC)c(Nc2ncc(-c3cccc(C(C)=O)c3)o2)c1`, the inhibition turned out to be 3.41%.
Same read-out and setting: with `Cc1ccc(-c2cc3c(NC(=O)C4CC4)ncnc3o2)cc1` the figure was 4.47%; with `COc1ccc(-c2nn3ncccc3c2-c2ccnc(Nc3ccc(F)c(F)c3)n2)cc1`, 4.54%; with `O=C(Nc1n[nH]c2nnc(-c3cccnc3)cc12)C1CC1`, 1.02%.
Same read-out and setting: with `O=C(O[C@H]1CN[C@H](C#Cc2cc3ncnc(Nc4ccc5c(ccn5Cc5cc(F)ccc5F)c4)c3s2)C1)N1CCOCC1` the figure was 6.11%; with `COc1cccc(Nc2nccc(-c3cnn4ncccc34)n2)c1`, 4.52%; with `Nc1nccc(-c2c(-c3ccc(F)cc3)ncn2C2CCNCC2)n1`, -4.19% and 1.23%.
For the compound `NC(=O)c1ccc2c(-c3ccnc(NCCCO)n3)c(-c3ccc(F)cc3)nn2c1`, the inhibition is 9.67%.
In the case of `CS(=O)(=O)Nc1ccc(-c2cc(-c3ccccc3)cc(C(N)=O)c2N)cc1`, the inhibition worked out at 2.93%.
Take `CS(=O)(=O)Nc1ccc(-c2ccc3c(NC(=O)C4CC4)n[nH]c3c2)cc1`: the inhibition worked out at 4.74%.
Still for that read-out and setting: next, `Cn1c(-c2nonc2N)nc2cnccc21`: 4.29%.
Still for that read-out and setting: with `CC1=C(C(=O)Nc2ccc3[nH]ncc3c2)C(c2ccc(F)cc2)N=C(c2ccc(C(F)(F)F)nc2)N1` (configuration not stated) the figure was 1.17%; with `c1ccc(-c2n[nH]cc2-c2ccnc(-c3ccc(OCCn4ccnc4)cc3)c2)nc1`, 0.71%.
Still for that read-out and setting: next, `CS(=O)(=O)CCNCc1ccc(-c2ccc3ncnc(Nc4ccc(OCc5cccc(C(F)(F)F)c5)cc4)c3c2)o1`: 4.37%.
Regarding `FC(F)(F)CNc1nccc(-c2cnn3ncccc23)n1`, the inhibition is 3.08%.
Turning to `COc1ccc2ncn(-c3cc(O[C@H](C)c4ccccc4C(F)(F)F)c(C(N)=O)s3)c2c1`, the inhibition is -1.03%.
Same read-out and setting: with `N#Cc1cccc(Nc2ncc(-c3ccccc3)o2)c1` the figure was 3.18%; with `CCN1CCC(C(=O)Nc2n[nH]c3nnc(-c4cccc(F)c4F)cc23)CC1`, 1.12%; with `CNC(=O)c1ncccc1Nc1nc(Nc2cc3c(cc2OC)CCCN3C(=O)CN(C)C)nc2[nH]ccc12`, 5.35%.
Still for that read-out and setting: with `CNC(=O)c1cncc(/C=C/c2ccccc2C)c1` the figure was 6.48%; with `CS(=O)(=O)CCNCc1ccc(-c2ccc3ncnc(Nc4ccc(OCc5ccccc5)cc4)c3c2)o1`, 3.8%; with `CS(=O)(=O)CCNCc1ccoc1-c1ccc2ncnc(Nc3ccc(OCc4ccccc4)cc3)c2c1`, 1.75%.
Turning to `COc1cc2c(cc1Nc1nc(Nc3cccc(F)c3C(N)=O)c3cc[nH]c3n1)N(C(=O)CN1CCN(C(C)C)CC1)CC2`, the inhibition is 2.2%.
For the compound `CN1CCC(n2cnc(-c3ccc(F)cc3)c2-c2ccnc(NCCO)n2)CC1`, the inhibition was 4.16%.
On the same count and under the same terms, next, `CCn1c(-c2nonc2N)nc2cncc(C(=O)NCCNC)c21`: 4.48%.
Consider `OCCCNc1nccc(-c2c(-c3ccc(F)cc3)nn3cc(C(F)(F)F)ccc23)n1`, for which the inhibition worked out at 2.84%.
On to `NS(=O)(=O)c1ccc(N/N=C2\C(=O)Nc3ccc(C(=O)NCc4ccncc4)cc32)cc1`, for which the inhibition was 15.1%.
In the case of `CC1(C)CC(n2cnc(-c3ccc(F)cc3)c2-c2ccnc(N)n2)CC(C)(C)N1`, the inhibition came out at 1.52%.
Take `COC(=O)Nc1nc2ccc(Oc3ccc(NC(=O)Nc4cc(C(F)(F)F)ccc4F)cc3)cc2s1`: the inhibition is 2.96%.
On to `COc1c(C(N)=O)cc(-c2ccc(Cl)cc2)cc1-c1ccc(S(N)(=O)=O)cc1`, for which the inhibition was 4.06%.
